Screening results as filed in PubChem.
Most compounds without a hit are left out; they make up all but 6.9% or so of the library.
HP1b chromo inh: HTS for Inhibitors of HP1-beta Chromodomain Interactions with Methylated Histone Tails. Chromobox protein homolog 1 (Homo sapiens), P83916. AlphaScreen HP1-beta / biotin-H3K9me3 peptide binding. Potency, µM (highest dose often 114 µM), hits mostly inhibitors. actives 0.56% (n = 390,000). AID 540317, 2011; further: nearly all actives have a fitted effect of over 70% in size
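Compound inhibition of the preformed complex between 50 nM HP1-beta and 50 nM biotinylated H3K9me3 peptide was read by AlphaScreen. Buffer was PBS pH 7.4 with 0.01% Tween-20. Incubations ran 30 min at room temperature, with 10 ug/mL donor/acceptor beads.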
VDR inhibitor: Inhibitors of the vitamin D receptor (VDR): qHTS. AID 504847, 2011. actives 0.93% (n = 400,000). Vitamin D3 receptor (Homo sapiens), P11473. Potency, µM, actives largely listed as inhibitors. VDR-SRC2-3 peptide fluorescence polarization, 2 h
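The screen uses fluorescence polarization to detect compounds that interfere with recruitment of the SRC2-3 coactivator peptide to VDR; plates are read after 2 h at room temperature.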
BAZ2B inh: qHTS Assay for Inhibitors of BAZ2B; actives 4.4% (n = 360,000); Potency, µM (top dose mostly 114 µM), actives largely listed as inhibitors; AlphaScreen BAZ2B-H3K14Ac peptide displacement; Bromodomain adjacent to zinc finger domain protein 2B (Homo sapiens), Q9UIF8; AID 504333, 2011; further: nearly all actives have a fitted effect of over 60% in size
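AlphaScreen luminescence quantifies BAZ2B engagement of H3K14Ac peptide; the protein and biotinylated peptide are both at 50 nM final, buffer PBS pH 7.4 with 0.01% Tween-20, all steps at room temperature.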
L3MBTL1 block: qHTS Assay for the Inhibitors of L3MBTL1 | AID 485360, 2010 | Lethal(3)malignant brain tumor-like protein 1 (Homo sapiens), Q9Y468 | actives 0.66% (n = 230,000) | AlphaScreen L3MBTL1–H3K9me1 peptide binding | Potency, µM (titrated, usually from 57.1 µM), actives largely listed as inhibitors; further: nearly all actives have a fitted effect of over 60% in size
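L3MBTL1 (50 nM) pre-complexed 30 min with biotinylated H3(1-15)K9me1 peptide (75 nM), then compounds added for 30 min at room temperature; AlphaScreen streptavidin donor/nickel chelate acceptor beads (10 ug/mL final) read after 30 min dark incubation.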
PLK1 PBD block: qHTS for Inhibitors of PLK1-PDB (polo-like kinase 1 - polo-box domain): Primary Screen | Plk1 PBD binding of FITC phosphopeptide, fluorescence polarization | Serine/threonine-protein kinase PLK1 (Homo sapiens), P53350 | actives 2.8% (n = 360,000) | Potency, µM, actives largely listed as inhibitors | AID 720504, 2013; further: series mostly up to about 57 µM; nearly all actives have a fitted effect of over 65% in size
JMJD2A Tudor inh: qHTS Assay for Inhibitors of JMJD2A-Tudor Domain; Lysine-specific demethylase 4A (Homo sapiens), O75164; AlphaScreen JMJD2A-Tudor / H3K4me3 peptide binding; Potency, µM (titrated, usually from 114 µM), actives largely listed as inhibitors; actives 4.4% (n = 390,000); AID 504339, 2011; further: nearly all actives have a fitted effect of over 50% in size
A number is an active result; [ ] = remark or other dose. The call rests on the fitted dose curve; in most records, active means well fitted curve in the direction sought with a large enough effect; inconclusive means small, poorly fitted or top-dose-only effect, or another doubt; inactive means no such curve, though single readings can be large; an effect the other way counts as inactive or inconclusive.

`CC(C)N1C(=O)/C(=C\c2nc3ccccc3c(=O)n2-c2ccccc2)c2ccccc21` gave HP1b chromo inh inconclusive, VDR inhibitor 71µM, BAZ2B inh 10µM, L3MBTL1 block inactive, PLK1 PBD block inactive and JMJD2A Tudor inh 35µM.
Screening Cc1ccc(S(=O)(=O)Nc2cccc3cccnc23)c([N+](=O)[O-])c1 returned HP1b chromo inh inactive, VDR inhibitor inactive, BAZ2B inh 44.7µM, PLK1 PBD block inactive and JMJD2A Tudor inh inconclusive.
`COc1cccc(CNC(=O)C2Cc3ccccc3CN2C(C)=O)c1` (stereo not drawn) gave HP1b chromo inh inactive, VDR inhibitor inconclusive, BAZ2B inh inactive, PLK1 PBD block 30µM and JMJD2A Tudor inh inconclusive.
For CCCN(CCC)c1nn2c(=O)c(C(=O)NCc3cc(Br)ccc3OC)cnc2s1 the results were HP1b chromo inh inactive, VDR inhibitor inactive, BAZ2B inh inactive and JMJD2A Tudor inh inactive.
For O=C(O)c1ccc(-c2sc(Nc3ccccc3)n[n+]2-c2ccccc2)cc1 the results were HP1b chromo inh inactive, VDR inhibitor inactive, BAZ2B inh inconclusive, L3MBTL1 block inactive, PLK1 PBD block inactive and JMJD2A Tudor inh 44.7µM.
Screening O=C(CSc1ccc2nnc(-c3ccc(Cl)cc3)n2n1)N1CCc2ccccc21 returned HP1b chromo inh inactive, VDR inhibitor inactive, BAZ2B inh inactive, L3MBTL1 block inactive, PLK1 PBD block inconclusive and JMJD2A Tudor inh inactive.
Screening Cc1ccc(O)c(C2=NCCNC(C(F)(F)F)=C2)c1 returned HP1b chromo inh inactive, VDR inhibitor inactive, BAZ2B inh inactive, PLK1 PBD block inactive and JMJD2A Tudor inh inactive.
Screening O=[N+]([O-])c1cc(S(=O)(=O)Nc2ccc(Cl)cc2)ccc1N/N=C/c1ccncc1 returned HP1b chromo inh inactive, VDR inhibitor inactive, BAZ2B inh inactive, L3MBTL1 block inactive, PLK1 PBD block inactive and JMJD2A Tudor inh inactive.
Screening CN(C)c1ccc(CNC(=O)c2ccc3nc(CCc4ccccc4)oc3c2)cc1 returned HP1b chromo inh inactive, VDR inhibitor inactive, BAZ2B inh inactive and JMJD2A Tudor inh inactive.
O=C(NCCCn1ccnc1)c1ccncc1 was read as HP1b chromo inh inactive, VDR inhibitor inactive, BAZ2B inh 56µM, L3MBTL1 block inactive, PLK1 PBD block inactive and JMJD2A Tudor inh inactive.
CC(C)Oc1ccc(C(=O)Nc2ccccc2N2CCCC2)cc1 was read as HP1b chromo inh inconclusive, VDR inhibitor inactive, BAZ2B inh inconclusive, PLK1 PBD block 26.7µM and JMJD2A Tudor inh inactive[11.4 µM].
For N/C(=N\OC(=O)/C=C/c1ccccc1Cl)c1ccccn1 the results were HP1b chromo inh inactive, VDR inhibitor inactive, BAZ2B inh 79µM, PLK1 PBD block inactive and JMJD2A Tudor inh inactive.
O=C(CCN1C(=O)/C(=C/c2cccs2)SC1=S)Nc1cccc(C(=O)O)c1 was read as HP1b chromo inh inactive, VDR inhibitor inactive, BAZ2B inh 50µM, PLK1 PBD block inactive and JMJD2A Tudor inh inactive.
For COc1cc(/C=C/C2=NNC(=O)CC2)cc(OC)c1OC the results were HP1b chromo inh inactive, VDR inhibitor inactive, BAZ2B inh inactive, PLK1 PBD block inactive and JMJD2A Tudor inh inactive.
`CCCC(C(=O)Nc1ccc2c(C)cc(=O)oc2c1)c1ccccc1` (stereo not drawn) gave HP1b chromo inh inactive, VDR inhibitor inactive, BAZ2B inh 56µM, PLK1 PBD block inactive and JMJD2A Tudor inh inactive.
`CC(C)CC(c1nnnn1C1CCCC1)N1CCN(C(=O)c2ccco2)CC1` (stereo not drawn) gave HP1b chromo inh inactive, VDR inhibitor inactive, BAZ2B inh 79µM, PLK1 PBD block inactive and JMJD2A Tudor inh 50µM.
CC1=Nc2ccccc2/C1=C/c1c(C)[nH]c2ccccc12 was read as HP1b chromo inh inconclusive, VDR inhibitor inactive, PLK1 PBD block inactive and JMJD2A Tudor inh 56µM.
COc1ccc(C(=O)NCC(c2ccc3c(c2)OCO3)N2CCN(c3ccccc3F)CC2)cc1 (stereo not drawn) was read as HP1b chromo inh inactive, VDR inhibitor inactive, BAZ2B inh inactive and JMJD2A Tudor inh inactive.
For COc1ccc(CCCc2n[nH]c(=S)o2)c(C)c1 the results were HP1b chromo inh inactive, VDR inhibitor inactive, BAZ2B inh inactive, L3MBTL1 block inactive, PLK1 PBD block inactive and JMJD2A Tudor inh inactive.
O=C1c2ccccc2-c2c1cccc2C(=O)N(CCO)CCO was read as HP1b chromo inh inactive, VDR inhibitor inactive, BAZ2B inh inactive, PLK1 PBD block inactive and JMJD2A Tudor inh inactive.
CCOCc1cc(CN2CCN(c3cccc(C(F)(F)F)c3)CC2)c(O)c2ncccc12 was read as HP1b chromo inh inactive, VDR inhibitor inactive, BAZ2B inh 28µM and JMJD2A Tudor inh 56µM.
For CC(C)N(Cc1cnn(C)c1)Cc1nc(COc2ccccc2)no1 the results were HP1b chromo inh inconclusive, VDR inhibitor inactive, BAZ2B inh inactive, L3MBTL1 block inactive, PLK1 PBD block 21µM and JMJD2A Tudor inh inconclusive.
CCOc1ccccc1-n1c(N)c(C(N)=O)sc1=S was read as HP1b chromo inh inactive, VDR inhibitor inactive, BAZ2B inh inactive, L3MBTL1 block inactive, PLK1 PBD block inconclusive and JMJD2A Tudor inh inactive.
Clc1ccccc1CSc1nc(NCCc2ccccc2)c2ccccc2n1 was read as HP1b chromo inh inactive, VDR inhibitor inactive, BAZ2B inh inactive and JMJD2A Tudor inh inactive.
For C=CCNCCCOc1ccc(C)cc1Br the results were HP1b chromo inh inactive, VDR inhibitor inactive, BAZ2B inh inactive, L3MBTL1 block inactive, PLK1 PBD block inactive and JMJD2A Tudor inh inactive.
For CCOC(=O)c1c(NC(=O)CSc2nnc(Cc3ccccc3)o2)sc(C(C)=O)c1C the results were HP1b chromo inh inactive, VDR inhibitor inactive, BAZ2B inh inactive, PLK1 PBD block inactive and JMJD2A Tudor inh inactive.
Screening CCOC(=O)c1cnc[nH]c1=O returned HP1b chromo inh inactive, VDR inhibitor inactive, PLK1 PBD block inactive and JMJD2A Tudor inh inactive.
COc1ccccc1NS(=O)(=O)c1cc(NC(=O)c2ccccc2C)ccc1N1CCOCC1 was read as HP1b chromo inh inactive, VDR inhibitor inactive, PLK1 PBD block inactive and JMJD2A Tudor inh inactive.
Screening COCCCNC(=S)NNC(=S)Nc1cccc(Cl)c1 returned HP1b chromo inh inactive, VDR inhibitor inconclusive, BAZ2B inh inactive, L3MBTL1 block inactive, PLK1 PBD block inactive and JMJD2A Tudor inh 3.2µM.
